Data published in PubChem BioAssay AID720487 (Milwaukee Institute for Drug Discovery, 2013).
Some of the results follow. Activity calls are given as the source filed them.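 How the source made its calls: active means fluorescence interference ratio at or above 1.2, signal boosting, or at or below 0.8, signal quenching; inactive means ratio between 0.8 and 1.2.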

Experiment: Cy5 fluorescence interference with SSB-bound oligo, artefact control for HCV NS3 helicase inhibitor project, biochemical, E. coli SSB, selected ChemBridge compounds (AID 720487);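 further: ratio of compound well signal to mean negative control signal so 1 means no effect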
Settings: Cy5-dT15/E. coli SSB fluorescence interference; at 100 µM; actives lie on both sides

Fluorescence interference ratio, inactive:
COc1ccc(N2C(=O)C=CC2=O)c([N+](=O)[O-])c1 1
O=C1NC(=O)C(=Cc2cc([N+](=O)[O-])cc(Br)c2O)C(=O)N1 0.896
C=CCN1C(=O)/C(=C\c2cc(OC)c(O)c([N+](=O)[O-])c2)C(=O)NC1=S 0.902
CCN(CC)c1ccc(C=C2C(=O)N(C)C(=O)N(C)C2=O)c(O)c1 1.15
CC(C)(C)N1C(=O)NC(=O)C(=Cc2cccs2)C1=O 0.954
Cc1ccc(C(=O)NCCNc2ccc([N+](=O)[O-])cc2)cc1 0.915
CCOc1ccc(C=C2C(=O)NC(=O)NC2=O)cc1Cl 0.963
N#Cc1c(N)nc2sc(C(=O)Nc3ccccc3)c(N)c2c1-c1ccco1 1.02
COc1cc(C=C2C(=O)NC(=O)NC2=O)ccc1OCCOc1ccc([N+](=O)[O-])cc1 0.897
O=C(NC(=S)Nc1ccc(-c2nc3cc(Cl)ccc3o2)cc1)c1ccco1 0.991
Cc1ccc(C(=O)C[n+]2cc(-c3ccccc3)n3c2CCCCC3)cc1 1.01
COc1cc(/C(O)=C(\C#N)c2nc3ccccc3n2C)cc(OC)c1OC 0.913
COc1ccc(C(=O)Oc2ccc3oc(=O)cc(C)c3c2)cc1OC 0.977
O=c1c2c(nc3cc(-c4cccc(F)c4)[nH]n13)CCS2 0.862

Fluorescence interference ratio, active:
CCN(CC)c1ccc(NC(=O)/C(=C\c2ccccc2)NC(C)=O)cc1 1.22
